Source: PubChem BioAssay
Activity calls are given as the source filed them.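 The calls were made as follows, unless noted: active = RAM network inhibition above 8.4% in each of two replicates, 3 SD over the compound average; inconclusive = above 8.4% inhibition in only one replicate; inactive = 8.4% inhibition or less in each replicate.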

Assay: RAM pathway blockade in budding yeast – dse1pr::URA3 reporter, 5-FOA selection, pilot screen (AID 869;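 active = inhibition over a set limit, the all-compound mean plus 3 SD, in both replicate runs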;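 also: 0% = DMSO wells with no growth and 100% = 10 µM 1-NA-PP1 with full growth; RAM network block rescues cells from 5-FOA so hits raise OD615 growth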)
Settings: S. cerevisiae dse1pr::URA3 5-FOA growth, OD615, 2 d; at 10 µM; hits give high values; strain carries analog-sensitive mutant Cbk1 kinase

| SMILES | inhibition |
| --- | --- |
| Cc1ccc(S(=O)(=O)N2CCOCC2)cc1C(=O)Nc1nc(-c2cccnc2)cs1 | 1.93% (inactive) |
| Cc1cccc(C)c1OCc1nnc(SCC(=O)Nc2ccccc2F)o1 | 3.38% (inactive) |
| CCN(CC)CCCN1C(=O)C(O)=C(C(=O)c2ccco2)C1c1ccc(C)o1 (stereo unspecified) | 0.395% (inactive) |
| Cc1ccc(S(=O)(=O)C(C#N)c2nc3ccccc3nc2N2CCCCC2)cc1 (stereo unspecified) | 2.7% (inactive) |
| C(/CCc1ccccc1)=N\n1cnnc1 | 0.44% (inactive) |
| CCOCCCNC(=O)C(c1ccccc1)N(Cc1ccc2c(c1)OCO2)C(=O)CNC(C)=O (stereo unspecified) | 0.43% (inactive) |
| COc1ccccc1N1CCN(c2cc(=O)n(Cc3ccc(F)cc3)c(=O)[nH]2)CC1 | 1.02% (inactive) |
| CNC(=O)C1C2C=CC3(O2)C1C(=O)N(C1CC1)C3C(=O)NCc1ccc(OC)cc1 (stereo unspecified) | 0.115% (inactive) |
| CCCSc1nc2c(cnn2-c2ccc(C)cc2)c(=O)[nH]1 | 3.78% (inactive) |
| Nn1c(Cc2ccccc2F)nnc1SCC(=O)N1CC(=O)Nc2ccccc21 | 2.1% (inactive) |
| CCc1ccc(N2CC(C(=O)OCC(=O)NC3CCS(=O)(=O)C3)CC2=O)cc1 (stereo unspecified) | 0.795% (inactive) |
| Cc1ccccc1Cn1ccc(NC(=O)c2onc(C)c2Cl)n1 | 1.72% (inactive) |
| O=C(CSc1ccc2nnc(-c3ccccc3)n2n1)N1CCN(c2ccccc2)CC1 | 0.38% (inactive) |
| CC(C)C(NC(=O)c1ccc(S(=O)(=O)N2CCOCC2)cc1)c1nc2ccccc2[nH]1 (stereo unspecified) | 2.71% (inactive) |
| Cc1ccc(SCC(=O)NCCN2C(=O)CSC2=O)c(C)c1 | 1.09% (inactive) |
| N#Cc1c2n(c(=O)[nH]c1=O)CCCCC2 | -0.04% (inactive) |
| CCN(C1CCCCC1)S(=O)(=O)c1ccc(S(=O)(=O)N2CCN(CCC#N)CC2)cc1 | 0.645% (inactive) |
| COc1cccc2c(=O)c3c(cnn3C)n(C)c12 | 1.5% (inactive) |
| Cc1nnc(N2C(=O)C(O)=C(C(=O)c3ccco3)C2c2ccc(F)cc2)s1 (stereo unspecified) | 0.21% (inactive) |
| CC1(C)CC(=O)C(C=NCC2CCNCC2)=C(O)C1 | 2.66% (inactive) |
| CCOC(=O)C(C)Sc1nnc(Cc2cc(=O)[nH]c(=O)[nH]2)n1-c1ccc(Cl)cc1 (stereo unspecified) | 1.45% (inactive) |
| O=C(CS(=O)(=O)Cc1ccccc1)Nc1nc2ccccc2s1 | 4.3% (inactive) |

Assay: RAM signaling pathway blockade in yeast – S. cerevisiae, Pdr1DBD-CYC8 efflux-inhibited sensitized strain, primary screen (AID 1298);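 also: 0% = DMSO untreated cells without growth and 100% = 10 µM 1-NA-PP1 full growth; higher means more yeast growth rescued from 5-FOA killing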
Settings: S. cerevisiae cbk1-as DSE1-URA3 strain, 5-FOA growth OD615, 2 d; at 50 µM; hits give high values

| SMILES | RAM network inhibition |
| --- | --- |
| CCOc1ccc(N(CC(=O)Nc2ccc(C)c(C)c2)S(=O)(=O)c2c(C)noc2C)cc1 | 6.75% (inactive) |
| CCCn1c(OC)nc2c1c(=O)n(C)c(=O)n2C | 2.06% (inactive) |
| COc1cc2[nH]c(=O)n(CCCCCC(=O)N3CCN(c4ccccn4)CC3)c(=O)c2cc1OC | 3.23% (inactive) |
| CCOc1ccc(N(CC(=O)NC2CCCCC2)S(=O)(=O)c2c(C)noc2C)cc1 | 1.06% (inactive) |
| O=C(c1ccco1)N1CCN(C(=O)c2sccc2-c2ccccc2)CC1 | 4.79% (inactive) |
| CCSC1=C(C#N)C(c2ccccc2OC)CC(=O)N1 (stereo unspecified) | 1.8% (inactive) |
| CCOC(=O)Cn1nc(-c2ccc(Cl)cc2)cc1N | 5.56% (inactive) |
| CC(C(=O)N1CC2(C)CC1CC(C)(C)C2)N1C(=O)c2ccccc2C1=O (stereo unspecified) | 4.35% (inactive) |
| COc1cccc(N(C(C)=O)c2nc(C)cc(C)c2C#N)c1 | 2.39% (inactive) |
| COc1cccc(NC(=O)c2ccco2)c1 | -0.82% (inactive) |
| Cc1ccc(Cn2c(CN3CCOCC3)nc3c2c(=O)n(C)c(=O)n3C)cc1 | 2.86% (inactive) |
| CCOc1ccc(NC(=O)CSc2nccn2C)cc1 | 7.99% (inactive) |
| Cc1nc2ccc(Br)cn2c1NC(C)(C)C | 1.46% (inactive) |
| COc1ccccc1C(=O)NCCc1nc2ccccc2n1C | 5.39% (inactive) |
| Cn1ccnc1SCC(=O)Nc1ccc2ccccc2c1 | 3.49% (inactive) |
| c1nc(NCC2(N3CCOCC3)CCCCC2)c2ccsc2n1 | 8.05% (inactive) |
| Cc1noc(C(=O)Nc2ccc3c(c2)OCO3)c1Cl | 5.2% (inactive) |
| Cc1ccc(S(=O)(=O)N2CCOCC2)cc1C(=O)Nc1nc(-c2cccnc2)cs1 | 3.11% (inactive) |
| Cc1cccc(C)c1OCc1nnc(SCC(=O)Nc2ccccc2F)o1 | 3.85% (inactive) |
| CCN(CC)CCCN1C(=O)C(O)=C(C(=O)c2ccco2)C1c1ccc(C)o1 (stereo unspecified) | 3.48% (inactive) |

| SMILES | RAM network inhibition |
| --- | --- |
| Cc1ccc(S(=O)(=O)C(C#N)c2nc3ccccc3nc2N2CCCCC2)cc1 (stereo unspecified) | 5.83% (inactive) |
| C(/CCc1ccccc1)=N\n1cnnc1 | 5.92% (inactive) |
| CCOCCCNC(=O)C(c1ccccc1)N(Cc1ccc2c(c1)OCO2)C(=O)CNC(C)=O (stereo unspecified) | 1.52% (inactive) |
| COc1ccccc1N1CCN(c2cc(=O)n(Cc3ccc(F)cc3)c(=O)[nH]2)CC1 | 2.69% (inactive) |
| CNC(=O)C1C2C=CC3(O2)C1C(=O)N(C1CC1)C3C(=O)NCc1ccc(OC)cc1 (stereo unspecified) | 1.1% (inactive) |
| CCCSc1nc2c(cnn2-c2ccc(C)cc2)c(=O)[nH]1 | 4.52% (inactive) |
| Nn1c(Cc2ccccc2F)nnc1SCC(=O)N1CC(=O)Nc2ccccc21 | 3.29% (inactive) |
| CCc1ccc(N2CC(C(=O)OCC(=O)NC3CCS(=O)(=O)C3)CC2=O)cc1 (stereo unspecified) | 3.33% (inactive) |
| Cc1ccccc1Cn1ccc(NC(=O)c2onc(C)c2Cl)n1 | 4.82% (inactive) |
| O=C(CSc1ccc2nnc(-c3ccccc3)n2n1)N1CCN(c2ccccc2)CC1 | 0.93% (inactive) |
| CC(C)C(NC(=O)c1ccc(S(=O)(=O)N2CCOCC2)cc1)c1nc2ccccc2[nH]1 (stereo unspecified) | 6.44% (inactive) |
| Cc1ccc(SCC(=O)NCCN2C(=O)CSC2=O)c(C)c1 | 3.32% (inactive) |
| N#Cc1c2n(c(=O)[nH]c1=O)CCCCC2 | 6.34% (inactive) |
| CCN(C1CCCCC1)S(=O)(=O)c1ccc(S(=O)(=O)N2CCN(CCC#N)CC2)cc1 | -1.33% (inactive) |
| COc1cccc2c(=O)c3c(cnn3C)n(C)c12 | 0.52% (inactive) |
| Cc1nnc(N2C(=O)C(O)=C(C(=O)c3ccco3)C2c2ccc(F)cc2)s1 (stereo unspecified) | 0.57% (inactive) |
| CC1(C)CC(=O)C(C=NCC2CCNCC2)=C(O)C1 | 6.82% (inactive) |
| CCOC(=O)C(C)Sc1nnc(Cc2cc(=O)[nH]c(=O)[nH]2)n1-c1ccc(Cl)cc1 (stereo unspecified) | 5.81% (inactive) |
| O=C(CS(=O)(=O)Cc1ccccc1)Nc1nc2ccccc2s1 | 7.64% (inactive) |
